Test results taken from the supplement of paper PMC10732440.
± gives the standard deviation of the averaged measurements.

System: Caenorhabditis elegans N2 infected with Nematocida parisii ERTm1
Test: progeny production relative to DMSO uninfected control; higher = more progeny despite microsporidia infection (inhibition of infection with low host toxicity)
Details: infection time 6 days
Summary of the method: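 Bleach-synchronised wild-type C. elegans L1 larvae (100 per well) were placed in 96-well plates with K-medium, E. coli OP50 and 15,000 N. parisii spores/μL, with compound pinned to 100 μM or 40 μM in 1% DMSO. Plates were shaken at 21°C for 6 days; worms were then Rose Bengal-stained, flatbed-scanned and counted with WorMachine, each compound and dose tested three times. Progeny production is given as a percentage of the spore-free vehicle control, averaged across replicates.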

| Compound | progeny production (40 µM) | progeny production (100 µM) |
| --- | --- | --- |
| C[C@H](c1cccc2ccccc12)N(C)Cc1ccccc1 | 3.94 ± 1.7% | 12.4 ± 7.8% |
| N=c1n(CCN2CCCCC2)c2ccccc2n1CC(O)COc1ccc(Cl)cc1Cl (configuration not stated) | 5.53 ± 1.7% | 9.49 ± 8.7% |
| COC(=O)Nc1nc2cc(Sc3ccccc3)ccc2[nH]1 | 7.64 ± 3.1% | 29.3 ± 18% |
| Fc1ccc(-c2nc(-c3c[nH]c4ccc(Br)cc34)[nH]c2-c2ccc(F)cc2)cc1 | 3.87 ± 1.5% | 6.81 ± 2.8% |
| CN(C)CC(=O)Nc1ccc2[nH]c(=O)c3ccccc3c2c1 | 3.86 ± 0.4% | 14.1 ± 5% |
| NC(=O)C(c1ccccc1)(c1ccccc1)[C@H]1CCCN(CCc2ccc3c(c2)CCO3)C1 | 7.34 ± 0.47% | 15.2 ± 18% |
| CSc1ccc2c(c1)C(N1CCN(C)CC1)Cc1ccccc1S2 (configuration not stated) | 5.75 ± 2.9% | 13.9 ± 9% |
| Nc1nc2c(ncn2COCCO)c(=O)[nH]1 | 6.44 ± 2.2% | 8.34 ± 8.3% |
| NC(=S)N/N=C/c1ncccc1N | 8.43 ± 4.5% | 18.8 ± 12% |
| Cc1ccc(N2CCC(CCOc3ccc(S(C)(=O)=O)cc3)CC2)nn1 | 4.13 ± 1% | 11.1 ± 10% |
| CN(C)CCCNC(=O)c1ccc(-c2cc(O)c3ncccc3c2)cc1 | 5.74 ± 3.9% | 10.5 ± 6.4% |
| COc1c(NC(=O)[C@H]2CC[C@@H](COc3ccc([N+](=O)[O-])cc3)CC2)c(F)cc2c(=O)c(C(=O)O)cn(C3CC3)c12 | 4.64 ± 2.9% | 8.01 ± 7.4% |
| Nc1nc(=O)c(Br)c(-c2ccccc2)[nH]1 | 5.86 ± 5.3% | 9.38 ± 7.4% |
| O=C(O)CSc1cc(NS(=O)(=O)c2cccc3cccnc23)c2ccccc2c1O | 6.14 ± 2.5% | 14.5 ± 8.5% |
| CCc1ccccc1OCCN1CCCCCC1 | 7.17 ± 1.6% | 20.2 ± 6% |
| O=C(/C(=C/c1ccc(Cl)cc1Cl)n1ccnc1)c1ccc(Cl)cc1 | 24.5 ± 2.2% | 89.8 ± 17% |
| CCCCCCC1c2ccc(O)cc2Oc2cc(O)ccc21 | 4.98 ± 1.8% | 29.9 ± 30% |
| O=C(NCCN1CCCCC1)c1cccc(C(F)(F)F)c1 | 5.09 ± 1.5% | 18.2 ± 16% |
| O[C@@](Cn1cnnn1)(c1ccc(F)cc1F)C(F)(F)c1ccc(-c2ccc(OCC(F)(F)F)cc2)cn1 | 3.9 ± 1.3% | 11.8 ± 2.2% |
| CCCC(=O)OCCc1ccccc1 | 5.19 ± 1.8% | 11.9 ± 12% |
| Oc1ccc2[nH]c(-c3ccccc3)nc2c1 | 5.32 ± 3.2% | 11.5 ± 2.5% |

| Compound | progeny production (40 µM) | progeny production (100 µM) |
| --- | --- | --- |
| COc1cc(C2C3=C(CC(C)(C)CC3=O)Nc3ccccc3N2C(C)=O)ccc1OCc1ccccc1 (configuration not stated) | 2.3 ± 0.93% | 15.1 ± 15% |
| Cc1cccc(CC(=O)N[C@H]2CCOC2=O)c1 | 3.04 ± 0.7% | 6.81 ± 3.6% |
| CNc1nc(=O)[nH]cc1F | 2.97 ± 1.7% | 12.9 ± 10% |
| COc1cc(NC(=O)CN2C(=O)NC(c3ccccc3)(c3ccccc3)C2=O)cc(OC)c1 | 3.5 ± 1% | 15.8 ± 11% |
| Clc1ccc(COC(Cn2ccnc2)c2ccc(Cl)cc2Cl)c(Cl)c1 (configuration not stated) | 4.89 ± 1.7% | 8.86 ± 1.6% |
| CC(=O)N1c2ccccc2NC2=C(C(=O)CC(C)(C)C2)C1c1ccc(OCc2ccccc2)cc1 (configuration not stated) | 4.92 ± 0.34% | 9.82 ± 5.5% |
| CC(Cc1ccccc1)C(=O)Nc1ccc(Cl)cc1C(=O)O (configuration not stated) | 7.65 ± 4.2% | 14.4 ± 0.88% |
| CC(C)(C)NC(=O)[C@@H]1C[C@@H]2CCCC[C@@H]2CN1C[C@@H](O)[C@H](Cc1ccccc1)NC(=O)[C@H](CC(N)=O)NC(=O)c1ccc2ccccc2n1 | 6.54 ± 4.7% | 6.35 ± 4.1% |
| O=C(Nc1ccccc1)N(Cc1cc(Br)ccc1O)c1ccc(F)cc1 | 3.85 ± 1% | 17.4 ± 13% |
| CCc1cc(O)c(Oc2cccnc2N)cc1F | 6.17 ± 3.4% | 10.2 ± 5.5% |
| COc1ccc2nc(-c3ccccc3)cc(O)c2c1 | 10.7 ± 7.9% | 8.32 ± 3.4% |
| CCOC(=O)N1CCN(c2ccc(Cl)cc2)CC1 | 4.15 ± 1.7% | 12.1 ± 18% |
| NC(=O)c1nccn([C@@H]2O[C@H](CO)[C@@H](O)[C@H]2O)c1=O | 6.9 ± 2.3% | 10.3 ± 7.2% |
| CC(=O)N1CCN(c2ccc(OCC3COC(Cn4ccnc4)(c4ccc(Cl)cc4Cl)O3)cc2)CC1 (configuration not stated) | 5.16 ± 2.3% | 18 ± 6.4% |
| CCc1nc(N)nc(N)c1C#CCc1ccccc1 | 8.69 ± 6% | 15.6 ± 5% |
| CCOc1noc2cc(OCCC3CCN(c4ccc(C)nn4)CC3)ccc12 | 4.43 ± 1.4% | 17.1 ± 11% |
| C[C@H]1[C@@H](c2cccc(C(F)(F)F)c2)OC(=O)N1C(=O)NCc1cncc2ccccc12 | 2.28 ± 1.4% | 7.48 ± 6.2% |
| NC(=O)c1cnccn1 | 6.68 ± 7.5% | 6.97 ± 1.1% |
| Cc1[nH]c2ccccc2c1CC(=O)N[C@@H](Cc1ccccc1)C(=O)N(C)c1ccccc1 | 4.28 ± 2.4% | 17.6 ± 9.7% |
| CCc1ccc(C2CC(C(F)(F)F)n3ncc(C(=O)NCc4ccc(OC)cc4)c3N2)cc1 (configuration not stated) | 8.73 ± 4.8% | 7.32 ± 3.4% |
| CCC[C@@H]1C[C@@H](C(=O)N[C@@H]([C@H]2O[C@H](SC)[C@H](O)[C@@H](O)[C@H]2O)[C@H](C)Cl)N(C)C1 | 6.74 ± 4.3% | 7.36 ± 5.1% |

| Compound | progeny production (40 µM) | progeny production (100 µM) |
| --- | --- | --- |
| O=[N+]([O-])c1cn(Cc2nc(O)nc(O)c2Br)cn1 | 8.41 ± 4.5% | 8.29 ± 4.9% |
| COc1ccc(C[C@@H](C)[C@@H](C)Cc2ccc(OC)c(OC)c2)cc1OC | 3.86 ± 0.4% | 16 ± 4.1% |
| CC(C)(C)c1cc(C(=O)/C(C#N)=N/Nc2cccc(Cl)c2)no1 | 4.44 ± 0.8% | 13.4 ± 11% |
| COc1c(F)c(F)cc2c(=O)c(C(=O)O)cn(C3CC3)c12 | 6.01 ± 4.3% | 12.9 ± 4.6% |
| FC(F)(F)Oc1ccc(Nc2ccc3cccc(Cl)c3n2)cc1 | 6.88 ± 1.5% | 11.1 ± 7.2% |
| C[C@H]1COc2c(N3CCN(C)CC3)c(F)cc3c(=O)c(C(=O)O)cn1c23 | 5.38 ± 2.2% | 12.8 ± 9.1% |
| CC(=O)Oc1ccccc1C(=O)Nc1ncc([N+](=O)[O-])s1 | 3.11 ± 1.7% | 10.8 ± 5.3% |
| CC(C)(C)c1ccc(C(Cn2cccc(C(F)(F)F)c2=O)NC2Cc3ccccc3C2)cc1 (configuration not stated) | 1.91 ± 1.3% | 13.4 ± 9.4% |
| COc1ccc(NC(=O)c2cc3ccccn3n2)cc1 | 9 ± 5.7% | 13.6 ± 6% |
| CCCCCCCCCN1C[C@@H](O)[C@H](O)[C@@H](O)[C@@H]1CO | 6.57 ± 1.1% | 11.9 ± 5.5% |
| CC1=C(/C=C/C(C)=C/C=C/C(C)=C/C(=O)Nc2ccc(O)cc2)C(C)(C)CCC1 | 3.02 ± 2.2% | 11.6 ± 9.7% |
| O=C(O)C(Cc1c[nH]c2ccccc12)N1C(=O)c2ccccc2C1=O (configuration not stated) | 6.93 ± 1.2% | 9.79 ± 1.2% |
| Cc1ccc(NC(=O)c2ccc(CN3CCN(C)CC3)cc2)cc1Nc1nccc(-c2cccnc2)n1 | 5.07 ± 2.9% | 9.12 ± 3.8% |
| Nc1nc(N)c2c(Sc3ccccc3)cccc2n1 | 3.69 ± 1.5% | 16.4 ± 12% |
| O=C1c2cccc3cccc(c23)C(=O)N1CC1CO1 (configuration not stated) | 7.39 ± 4.7% | 44.9 ± 30% |
| O=C(Nc1ncc(Cc2cccc3ccccc23)s1)C1CCCCC1 | 8.93 ± 0.69% | 13 ± 5.7% |
| CNC(=O)C1O[C@@H](n2cnc3c(NCc4cccc(I)c4)nc(Cl)nc32)[C@H](O)[C@@H]1O (some centres not stated) | 5.42 ± 1.8% | 12.6 ± 3.5% |
| Nc1nc(Nc2ccc3nc(-c4ccc(F)cc4)cc(N)c3c2)cc(-c2ccccc2)n1 | 3.92 ± 1.1% | 7.7 ± 7.8% |
| CCCCCCCCC(CP(=O)(O)C(C)N)C(=O)O (configuration not stated) | 7.53 ± 0.85% | 18.6 ± 11% |
| Cc1ccn2c(C(=O)NCc3ccccc3)c(C)nc2c1 | 9.26 ± 8.6% | 13.1 ± 10% |
| Nc1nnnn1CCOc1c2[nH]c3ccc(Cl)cc3c2cc2c1[nH]c1ccc(Cl)cc12 | 5.74 ± 5.8% | 8.85 ± 7.7% |

| Compound | progeny production (40 µM) | progeny production (100 µM) |
| --- | --- | --- |
| O=C(Nc1ccc(F)cc1)c1nn(-c2ccccc2)c(=O)cc1Cl | 5.87 ± 3.4% | 14 ± 9.4% |
| CCOC(=O)N[C@@H]1CC[C@@H]2[C@@H](C1)C[C@H]1C(=O)O[C@H](C)[C@H]1[C@H]2/C=C/c1ccc(-c2cccc(F)c2)cn1 | 4.47 ± 3.1% | 9.38 ± 3.8% |
| C[C@@H]1O[C@@H]1P(=O)(O)O | 4.36 ± 0.35% | 15.3 ± 13% |
| O=C(Nc1nnc(-c2ccc(Cl)cc2)o1)c1ccc(F)cc1 | 9.22 ± 7.4% | 12.6 ± 4.1% |
| O=C(Cc1ccccc1F)Nc1nc2ccccc2[nH]1 | 4.94 ± 2.8% | 8.29 ± 4.9% |
| CC#C[C@]1(O)CC[C@H]2[C@@H]3CCC4=CC(=O)CCC4=C3[C@@H](c3ccc(N(C)C)cc3)C[C@@]21C | 4.64 ± 1.1% | 14.9 ± 4.7% |
| Cc1cc(Nc2ccc(F)cc2)nc(SCc2nc3ccccc3[nH]2)n1 | 3.08 ± 0.71% | 16.7 ± 14% |
| N[C@H](CCC(=O)N[C@@H](Cc1c[nH]c2ccccc12)C(=O)O)C(=O)O | 6.53 ± 2.2% | 14.8 ± 3.7% |
| CONC(=N)c1ccc(-c2ccc(-c3ccc(C(=N)NOC)cc3)o2)cc1 | 5.44 ± 1.7% | 14.6 ± 6% |
| CCCCN1C[C@H](O)[C@@H](O)[C@H](O)[C@H]1CO | 4.97 ± 3.5% | 13.9 ± 3.7% |
| CC(C)c1cc2c(cc1S(=O)(=O)O)[C@@]1(C)CCC[C@@](C)(C(=O)O)[C@@H]1CC2 | 8.72 ± 4.5% | 4.55 ± 3% |
| Oc1cccc(C(Nc2nccs2)c2ccc3cccnc3c2O)c1 (configuration not stated) | 4.05 ± 2% | 12.9 ± 2.9% |
| O=C(Nc1[nH]c(=O)ncc1F)c1ccccc1 | 4.09 ± 0.71% | 23.8 ± 20% |
| O=C(Nc1ccc(Cl)c(C(F)(F)F)c1)C(CCCl)C(=O)Nc1ccc(Cl)c(C(F)(F)F)c1 | 7.13 ± 2.7% | 8.04 ± 5.6% |
| CC1(C)CC(NC(=O)C(=O)Nc2ccc(Cl)cc2)CC(C)(C)N1 | 2.32 ± 0.043% | 8.19 ± 5.5% |
| O=C(/C=C\n1cnc(-c2cc(C(F)(F)F)cc(C(F)(F)F)c2)n1)NNc1ccccn1 | 3.49 ± 1.1% | 7.21 ± 3.6% |
| O=C(O)c1cc(-c2ccc(Br)cc2)nc2ccc(Cl)cc12 | 4.63 ± 0.086% | 11.3 ± 3.5% |
| O=C(NN1C(=O)[C@@H]2[C@@H]3C=C[C@@H]([C@H]4C[C@@H]34)[C@@H]2C1=O)c1ccc(C(F)(F)F)cc1 | 3.22 ± 1.3% | 9.48 ± 4% |
